The list is not random: actives were taken first. Their share in the collection is about 2%.
Exocytosis inh – lytic granule exocytosis inhibition; actives 0.66% (n = 360,000); inhibition, % at 10 µM; TALL-104 LAMP-1 surface exposure, flow cytometry; cells stimulated with thapsigargin and PMA;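 active = inhibition above about 55%, limit read from the data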
NOD2 RIPK2 PPI – blocks binding of human NOD2 to RIPK2. AID 624267. actives 0.38% (n = 360,000). O43353. CHO BLA complementation NOD2-RIPK2, CCF4 ratio. inhibition, % at 4.98 µM; in the data active = inhibition above about 21%;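 note: 0% = vehicle only and 100% = reference blocker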
Beta2AR agonist – human beta-2 adrenergic receptor agonism by FAP; P07550; Am2.2-beta2AR cells, FAP receptor internalization, flow cytometry; response, % (concentration not given with the values); actives 0.43% (n = 340,000); AID 504454;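 active = response above a set limit, near 3 SD of response in nonfluorescent compounds, cut at about 42% in these data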
TLR9-MyD88 inh – blocks human TLR9 binding to MyD88. CHO BLA complementation TLR9-MyD88, CCF4 FRET ratio. AID 504734. actives 0.21% (n = 340,000). Q9NR96+Q99836. inhibition, % at 4.98 µM;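 active = inhibition above the mean over all tested compounds plus 3 SD, cut at about 21% in these data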;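 note: 0% = DMSO only wells and 100% = clavulanate BLA inhibitor control wells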
TLR4 MyD88 comp – TLR4-MyD88 interaction inhibition in cells; O00206+Q99836; actives 0.18% (n = 200,000); HeLa CL3-4 TLR4/MyD88 BLA complementation, FRET ratio; AID 861; inhibition, % at 8.4 µM; in the data active = inhibition above about 25%;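 note: 0% = vehicle and 100% = reference inhibitor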
ABHD5 PLIN5 PPI – inhibitors of human ABHD5-perilipin-5 interaction. Q00G26+Q8WTS1. Split G. princeps luciferase complementation, luminescence, 4 h. inhibition, % at 4 µM. actives 0.78% (n = 360,000). AID 602281;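 active = inhibition above the mean inhibition across every tested compound plus 3 SD, cut at about 22% in these data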;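 note: 0% = DMSO only wells and the 100% control is not disclosed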
ABHD5 PLIN5 conf – confirmation of human ABHD5-PLIN5 interaction inhibitors; shares compounds with ABHD5 PLIN5 PPI; actives 67% (n = 2,200); inhibition, % at 4 µM; biochemical ABHD5-PLIN5 interaction, luminescence; in the data active = inhibition above about 23%;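 note: 0% = DMSO vehicle wells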
HNF4 counter – counter-screen for ABHD5-PLIN5 inhibitors: HNF4 split-luciferase; shares compounds with ABHD5 PLIN5 PPI; HNF4 dimerization, luminescence, biochemical; inhibition, % at 4 µM; actives 77% (n = 2,200); AID 651674;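 active = mean inhibition across replicate wells exceeding the computed hit threshold, cut at about 13% in these data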;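 note: light from luciferase halves that rejoin when HNF4 fusion proteins dimerize; 0% = DMSO only wells and the 100% control is not given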
Target sequence (P41235 whole entry, looked up, the tested form may be a part): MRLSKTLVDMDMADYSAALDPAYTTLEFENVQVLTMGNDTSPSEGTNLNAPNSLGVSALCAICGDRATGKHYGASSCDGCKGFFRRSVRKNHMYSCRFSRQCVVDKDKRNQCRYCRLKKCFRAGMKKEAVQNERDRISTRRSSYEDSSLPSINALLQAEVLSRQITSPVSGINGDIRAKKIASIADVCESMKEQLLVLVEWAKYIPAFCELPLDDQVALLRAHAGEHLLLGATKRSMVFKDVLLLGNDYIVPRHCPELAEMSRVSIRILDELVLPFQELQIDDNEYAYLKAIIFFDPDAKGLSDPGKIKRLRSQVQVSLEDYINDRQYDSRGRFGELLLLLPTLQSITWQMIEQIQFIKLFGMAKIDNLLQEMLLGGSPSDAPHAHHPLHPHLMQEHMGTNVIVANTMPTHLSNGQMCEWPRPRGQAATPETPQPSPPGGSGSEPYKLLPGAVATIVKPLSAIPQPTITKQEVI
NOD2-RIPK2 conf – confirmation of human NOD2-RIPK2 interaction inhibitors; CHO cells, NOD2-RIPK2 BLA complementation, CCF4 FRET; actives 70% (n = 1,200); inhibition, % at 4.98 µM; AID 624370; shares compounds with NOD2 RIPK2 PPI;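 active = mean inhibition across replicates above a set limit taken from the earlier primary screen, cut at about 21% in these data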;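 note: 0% = DMSO-only wells and the high end = clavulanate BLA-blocked wells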
NOD2 BLA counter – counter-screen for NOD2-RIPK2 interaction inhibitors: BLA reporter. inhibition, % at 4.98 µM. actives 57% (n = 1,200). CHO BLA reporter, CCF4 FRET ratio, counterscreen. shares compounds with NOD2 RIPK2 PPI;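 active = mean inhibition above the low-control mean inhibition plus three low-control SD, cut at about 11% in these data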;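 note: 0% = DMSO only wells and 100% = clavulanate high control wells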
Granule exo CP1 – lytic granule exocytosis inhibition; shares compounds with Exocytosis inh; inhibition, % at 10 µM; AID 651954; actives 11% (n = 1,500); TALL-104 cells, LAMP-1 externalization, flow cytometry; stimulated with PMA plus thapsigargin; in the data active = inhibition above about 60%;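 note: 0% = stimulated vehicle wells and 100% = unstimulated wells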
Active calls of the source: *; / = not tested or not shown.

SMILES	Exocytosis inh	NOD2 RIPK2 PPI	Beta2AR agonist	TLR9-MyD88 inh	TLR4 MyD88 comp	ABHD5 PLIN5 PPI	ABHD5 PLIN5 conf	HNF4 counter	NOD2-RIPK2 conf	NOD2 BLA counter	others
O=C1NC2C(=CC(O)C(O)C2O)c2cc3c(cc21)OCO3 (centres undefined)	1	15	12	4	/	4	/	/	/	/
CN1CCc2cc3c(c4c2C1Cc1ccccc1-4)OCO3 (centres undefined)	80*	1	3	-1	/	-10	/	/	/	/
CCOC(=O)[C@]12Cc3ccccc3[C@H]1N(CCC(=O)OC)C(=O)c1cc(OC)ccc12	-2	4	/	/	/	11	/	/	/	/
O=C1NC(=O)C(=Cc2ccccc2[N+](=O)[O-])C(=O)N1	-7	-5	2	-11	/	0	/	/	/	/
N#CC1c2ccccc2-n2nncc2CN1C(=O)c1ccccc1F (centres undefined)	4	10	/	/	/	-5	/	/	/	/
COc1cc2c(cc1OC)CC[N+](C)=C2	-6	-13	57*	-2	-1	0	/	/	/	/
CN1CCc2cc3c(cc2C1)OCO3	0	4	2	9	/	-2	/	/	/	/
CC(CN1CCOCC1)C(C#N)(c1ccccc1)c1ccccc1 (centres undefined)	-7	-5	-5	3	/	7	/	/	/	/
COc1cc(C2c3cc4c(cc3CC3COC(=O)C32)OCO4)cc(OC)c1O (centres undefined)	8	-11	23	2	/	-2	/	/	/	/
CCC1(CCC(C)C)C(=O)NC(=O)N(c2ccccc2)C1=O (centres undefined)	14	-11	/	/	/	-2	/	/	/	/
O=S(=O)(c1ccccc1)N1Cc2ccccc2-n2nncc2C1	5	-11	/	-1	/	7	/	/	/	/
CN(C)C(=O)Oc1ccc2c(c1)O/C(=C\c1ccc(Cl)cc1)C2=O	-1	0	-8	2	/	3	/	/	/	/
O=C1NC2C(=CC(O)C(O)C2O)c2cc3c(c(O)c21)OCO3 (centres undefined)	0	30*	36	-1	/	-11	/	/	27*	-7
C#CCOc1ccc2c(c1)c(C(C)=O)c(C)n2Cc1ccccc1	60*	4	12	-8	/	-3	/	/	/	/	Granule exo CP1=-4
COC(=O)C1=C(C(=O)OC)C2OC1c1cc3ccccc3cc12	5	88*	17	18	/	81*	78*	109*	86*	19*
Clc1cccc(N2Cc3cc(-c4ccccc4)ccc3-n3nncc3C2)c1	99*	1	/	/	/	72*	47*	27*	/	/	Granule exo CP1=-13
CCOC(=O)[C@]12Cc3cc(Cl)ccc3[C@H]1N(C1CCCCC1)C(=O)c1ccccc12	83*	66*	/	/	/	51*	40*	39*	68*	0	Granule exo CP1=8
C[n+]1c(-c2ccccc2)c2cc(N)ccc2c2ccc(N)cc21	5	28*	17	11	/	-19	/	/	-1	-3
CC(C)CN1Cc2ccccc2-n2nncc2C1	1	-5	/	-6	/	2	/	/	/	/
COc1ccc(CN2Cc3cnnn3-c3ccccc3C2c2ccccc2)cc1 (centres undefined)	16	1	20	-3	/	6	/	/	/	/
COc1ccc(CN2Cc3cnnn3-c3ccccc3C2C#N)cc1 (centres undefined)	1	45*	21	-8	/	58*	91*	89*	13	-6
CN(C)C(CNC(=O)Cc1c(Cl)cccc1Cl)c1ccccc1 (centres undefined)	1	2	4	0	-9	12	/	/	/	/
COC(=O)[C@@H]1N=C(c2ccc(OC)cc2)O[C@]12C(=O)N(C)c1ccc(Cl)cc12	-7	-8	/	/	/	4	/	/	/	/
CCOC(=O)[C@]12Cc3cc(OC)ccc3[C@H]1N(C1CCCCC1)C(=O)c1ccccc12	67*	50*	/	/	/	40*	18	32*	62*	0	Granule exo CP1=-10
CCOC(=O)[C@]12Cc3cc(C)ccc3[C@H]1N(C)C(=O)c1ccccc12	-4	-14	/	/	/	5	/	/	/	/
SMILES	Exocytosis inh	NOD2 RIPK2 PPI	Beta2AR agonist	TLR9-MyD88 inh	TLR4 MyD88 comp	ABHD5 PLIN5 PPI	ABHD5 PLIN5 conf	HNF4 counter	NOD2-RIPK2 conf	NOD2 BLA counter	others
CN1CCN(c2nc3ccccn3c(=O)c2C=C2C(=O)N(C)C(=O)N(C)C2=O)CC1	0	-7	9	9	7	23*	/	/	/	/
CCCCCN1C(=O)c2cc(OC)ccc2[C@@]2(C(=O)OCC)Cc3cc(Cl)ccc3[C@@H]12	63*	46*	/	/	/	39*	27*	30*	44*	-2	Granule exo CP1=0
CCOC(=O)[C@]12Cc3cc(Cl)ccc3[C@H]1N(C(C)C)C(=O)c1ccccc12	33	30*	/	/	/	33*	25*	29*	67*	3
CC(C)(C)n1nnnc1C(c1cccc2ccccc12)N1CCC2(CC1)C(=O)NCN2c1ccccc1 (centres undefined)	-2	2	/	/	/	1	/	/	/	/
COC(=O)[C@@H]1[C@@H](C(=O)OC)C2(c3ccccc3-c3ccccc32)N(c2ccc(Cl)cc2)N1C#N	21	71*	25	2	8	78*	97*	96*	68*	2
CC1CC(C)CC(C)C(O)C(C#N)=CC=CCC(C2CCCC2C(=O)O)OC(=O)CC(O)C(C)C1 (centres undefined)	2	30*	13	6	/	-6	/	/	28*	-5
COc1cc(/C=C/c2nc3ccccc3c(=O)n2-c2cccc(O)c2)ccc1O	12	21*	-101	14	/	6	/	/	5	14*
C=C1C(=O)OC2CC3(C)OC3C3OC3C3=CC(OC3=O)C12 (centres undefined)	40	44*	/	/	/	100*	101*	111*	67*	18*
CCOC(=O)[C@]12Cc3cc4ccccc4cc3[C@H]1N(Cc1ccccc1)C(=O)c1ccccc12	2	-4	/	/	/	16	/	/	/	/

Assay outcomes as filed in PubChem.
